Screening results as filed in PubChem BioAssay.
aDG glyco act – increases alpha dystroglycan glycosylation; Pro5-aDG cells, alpha-DG glycosylation AlphaScreen (IIH6); 0% Pro5, 100% B10-LARGE cell signal; activation, % at 10 µM; 360,000 compounds, 0.22% hits;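 active = activation of at least 8% versus controls, or a plate z-score of at least 8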;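 note: Pro5 are CHO cells carrying HIG-tagged alpha-DG that lacks glycosylation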
Env fusion inh – blocks HIV Env-driven cell-cell fusion. HeLa-JRFL Env/CEM21 cell fusion, luciferase. inhibition, % at 12.3 µM. 360,000 compounds, 1.1% hits;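 active = mean replicate inhibition score of at least 50 and every replicate individually at or above 50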;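 note: 0% = plate neutral controls and 100% = maraviroc near 300 nM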
GalR3 antagonist – antagonists of human GalR3; O60755; HEK293 GalR3-CNG cAMP membrane potential fluorescence; galR3 body fused to GalR1 C-terminus; inhibition, % at 3 µM; 360,000 compounds, 0.44% hits;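 active = inhibition above the screen-wide average plus 3 SD, cut at about 13% in these data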;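 note: forskolin and galanin both at EC90 stimulate the cells; cAMP rise reported by CNG channel membrane potential dye signal; 0% = forskolin plus galanin with DMSO and 100% = forskolin alone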
Gli-Sufu block – Gli-Sufu pathway antagonism | inhibition, % at 5 µM | 340,000 compounds, 0.74% hits | Sufu-KO-LIGHT fibroblasts, Gli luciferase reporter luminescence;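 active = inhibition above about 55%, limit read from the data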;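 note: 0% = DMSO-treated cells and 100% = wells with medium but no cells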
COUP-TFII inh – blocks human COUP-TFII nuclear receptor | AID 686940 | inhibition, % at 8.6 µM | P24468 | HEK293T NGFI-A luciferase reporter, luminescence | 370,000 compounds, 0.7% hits;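 active = inhibition above a per-plate cutoff, mean inhibition of test wells between control levels plus 3 SD, cut at about 38% in these data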;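 note: cells cotransfected with COUP-TFII expression vector driving the NGFI-A reporter; 0% = median of COUP-TF2 test wells and 100% = reporter-only cells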
Target sequence (P24468 whole entry, looked up): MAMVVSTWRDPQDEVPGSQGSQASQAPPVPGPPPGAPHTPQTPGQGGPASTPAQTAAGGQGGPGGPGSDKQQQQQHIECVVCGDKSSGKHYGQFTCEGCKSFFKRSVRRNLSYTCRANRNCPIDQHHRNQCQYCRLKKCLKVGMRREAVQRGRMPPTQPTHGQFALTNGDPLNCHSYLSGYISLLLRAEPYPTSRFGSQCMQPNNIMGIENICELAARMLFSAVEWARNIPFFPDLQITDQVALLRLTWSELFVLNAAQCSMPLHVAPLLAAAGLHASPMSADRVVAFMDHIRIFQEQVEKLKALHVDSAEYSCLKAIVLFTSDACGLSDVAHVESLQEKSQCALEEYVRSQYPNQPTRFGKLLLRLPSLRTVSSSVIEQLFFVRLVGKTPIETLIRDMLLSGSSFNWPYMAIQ
Gli-Sufu confirm – confirmation of Gli-SUFU pathway antagonists. shares compounds with Gli-Sufu block. Sufu-KO-LIGHT cells, Gli luciferase reporter, luminescence. inhibition, % at 5 µM. 2,500 compounds, 40% hits. AID 602428;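 active = mean inhibition at 5 µM reaching about 45%, limit read from the data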;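 note: plate controls were DMSO-treated cells for no effect and wells lacking cells for full effect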
SufuKO cytotox – cytotoxic in Gli-SUFU antagonist counter-screen. shares compounds with Gli-Sufu block. Sufu-KO-LIGHT cells cytotoxicity, ATP luminescence. cytotoxicity, % at 5 µM. AID 651994. 2,500 compounds, 32% hits;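 active = mean cytotoxicity at 5 µM above about 25%, limit read from the data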;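 note: cells exposed to compound overnight for roughly 16 to 18 hours; plate controls were DMSO wells with cells for no effect and medium without cells for full effect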
Wnt3a cs – Wnt3a reporter inhibition counter-screen. shares compounds with Gli-Sufu block. Wnt-LIGHT cells, Wnt3a-driven luciferase reporter, luminescence. inhibition, % at 6.25 µM. 2,500 compounds, 20% hits. AID 651995;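 active = mean inhibition above about 25%, limit read from the data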
* marks the source's active call; other numbers are inactive results; · = no result shown; [ ] = remark or other dose. Sampled rows, rich in hits. Any-hit rate of the full collection: about 2.1%.

SMILES	aDG glyco act	Env fusion inh	GalR3 antagonist	Gli-Sufu block	COUP-TFII inh	Gli-Sufu confirm	SufuKO cytotox	Wnt3a cs
CC(=O)Nc1ccc(S(=O)(=O)N2CCC(C(N)=O)(N3CCCCC3)CC2)cc1	0	-7	-8	55*	-6	30	-1	14
CN1[C@@H]2c3ccc(-c4ccccc4)c(=O)n3C[C@H]1[C@H](CO)[C@H]2C(=O)NCC1CCCCC1	·	10[16.7 µM]	·	·	·	·	·	·
C[C@H](CO)N1C[C@H](C)[C@H](CN(C)C(=O)CN(C)C)Oc2ncc(C#Cc3cccnc3)cc2C1=O	·	-14[16.7 µM]	·	·	·	·	·	·
O=C(Nc1cccc(S(=O)(=O)N2CCCCC2)c1)c1ccc(Cl)nc1	1	3	-6	5	29	·	·	·
CCOC(=O)c1c(C)[nH]c(C(=O)N/N=C/c2ccc(Br)cc2)c1C	0	·	-4	52	-64	50*	61*	-18
COc1ccc(-c2csc(NC(=O)c3ccccc3NS(=O)(=O)c3ccc(C)cc3)n2)cc1	0	·	-1	48	17	·	·	·
CCN1C(=O)N[C@H]2C[C@H](C(=O)N3CCCC3)[C@H](C)[C@H](c3ccccc3)C[C@H]21	·	-12	-2	·	11	·	·	·
CCCCCc1nc2c(=O)n(C)c3ccccc3c2o1	2	3	-2	76*	-10	3	5	-52
FC(F)(F)c1nc(-c2cccs2)ncc1-c1nnnn1-c1ccc(Cl)cc1	2	70*	-4	58*	4	58*	39*	1
CCCCN(C)CCCNC(=O)c1cn(CC)c2ccc(S(=O)(=O)N3CCc4ccccc4C3)cc2c1=O	5	0	-3	45	24	·	·	·
O=C(C[C@H]1CC[C@H]2[C@@H](COC[C@@H](O)CN2C(=O)c2cnccn2)O1)NCc1ccc(F)cc1	·	-5[16.7 µM]	·	·	·	·	·	·
O=C(NC1CCCC1)C(c1ccccc1)N(Cc1cccnc1)C(=O)Cc1cccs1 (stereo not given)	0	10	2	57*	5	23	0	6
CCCC(CCC)=NNc1ccc(S(=O)(=O)Nc2ccccc2OC)cc1[N+](=O)[O-]	0	9	0	16	-10	·	·	·
CC1Cc2ccccc2N1C(=O)C1CCCN1S(=O)(=O)c1ccc(Cl)cc1 (stereo not given)	0	·	-8	99*	4	20	14	-32
O=C(NCC[C@@H]1CC[C@H](NC(=O)c2cnccn2)[C@H](CO)O1)c1ccc2c(c1)OCO2	·	-11[16.7 µM]	·	·	·	·	·	·
BrC(=C\c1ccccc1)/C=N/Nc1nc2ccccc2[nH]1	2	-27	1	51	-39	-11	3	-142
CC(=O)c1ccc(NC(=O)c2ccc(C)c(Br)c2)cc1	2	-98	-3	-66	-42	·	·	·
COc1cc(OC)c(OC)cc1/C=N/n1c(COc2ccccc2)n[nH]c1=S	0	-10	-5	57*	8	25	18	-21
COc1cc(C2c3cc4c(cc3C(OC3OC5COC(c6cccs6)OC5C(O)C3O)C3COC(=O)C23)OCO4)cc(OC)c1O (stereo not given)	0	-120	-2	82*	-22	81*	72*	57*
COc1ccc(/C=C2/SC(=S)N(CCCC(=O)Nc3cccc(O)c3)C2=O)cc1	0	2	-7	62*	14	58*	0	-21
Cc1csc(N2CCCC2c2nc3cc(C(F)(F)F)ccc3n2CCOCCO)n1 (stereo not given)	0	-2	-5	85*	10	18	-1	-72
C[C@@H]1CN([C@@H](C)CO)S(=O)(=O)c2ccc(-c3ccc(F)cc3)cc2O[C@@H]1CN(C)C(=O)Nc1ccccc1F	·	-36[16.7 µM]	·	·	·	·	·	·
O=C(Nc1ccc(Oc2cccc(C(F)(F)F)c2)nc1)c1ccco1	0	12	0	-2	2	·	·	·
O=C(c1ccc2c(=O)n(C3CCCC3)c(=S)[nH]c2c1)N1CCCCCC1	1	31	3	57*	7	51*	35*	-24
C[C@@H]1CN([C@@H](C)CO)S(=O)(=O)c2ccc(C#C[C@@H](C)O)cc2O[C@H]1CN(C)C(=O)C1CCC1	·	-6[16.7 µM]	·	·	·	·	·	·
SMILES	aDG glyco act	Env fusion inh	GalR3 antagonist	Gli-Sufu block	COUP-TFII inh	Gli-Sufu confirm	SufuKO cytotox	Wnt3a cs
CCOc1ccc(Cl)cc1CNc1nnnn1C	0	-8	-6	51	-13	16	15	-1
CCC(=O)Nc1ccc2c(c1)OC[C@H](C)N(CCc1ccccc1)C[C@@H](C)[C@@H](OC)CN(C)C2=O	·	-1[16.7 µM]	·	·	·	·	·	·
Cc1ccc(N2C(=O)CC(N3CCN(C4CCc5ccccc5C4)CC3)C2=O)cc1 (stereo not given)	0	·	-3	72*	3	24	8	-21
CCOC(=O)c1ccc(NC(=S)N(CCCN2CCN(C)CC2)Cc2cccs2)cc1	2	-2	1	60*	-3	10	27*	-19
O=C(CCN1CCCCC1)N[C@H]1CC[C@H](CCNS(=O)(=O)c2ccccc2)O[C@H]1CO	·	-8[16.7 µM]	·	·	·	·	·	·
CC1CCCN(S(=O)(=O)c2ccc([N+](=O)[O-])cc2)C1 (stereo not given)	0	0	-5	-17	-6	·	·	·
COc1ccc(OC)c(NC(=O)c2cccc3c2C(=O)N(C2CCCCC2)C3)c1	0	6	0	20	-19	·	·	·
Cc1cc(NC(=O)CSc2nc(Cc3ccc(O)cc3)c(C)[nH]2)no1	0	-4	0	53	-13	15	6	-18
C[C@H]1CN([C@@H](C)CO)C(=O)c2cc(NC(=O)CCC(F)(F)F)ccc2O[C@H]1CN(C)Cc1ccccc1	·	-4[16.7 µM]	·	·	·	·	·	·
CCCCNC(=O)N(c1c(N)n(Cc2ccccc2)c(=O)[nH]c1=O)C1CCCC1	1	7	-3	-3	12	·	·	·
Nc1ccn([C@@H]2O[C@H](CO)[C@@H](O)[C@@H]2O)c(=O)n1	0	47	-3	40	10	·	·	·
c1ccc(SCCCCN2CCOCC2)cc1	0	4	-3	50	-39	16	27*	-14
CCN(CC)S(=O)(=O)c1cccc(NC(=O)CC2CCCC2)c1	0	-16	-8	57*	0	22	10	-8
O=C1CCCc2ccc3ccccc3c21	0	5	-5	7	-3	·	·	·
CN1CCN(CCC(=O)Nc2ccc(Br)cc2)CC1	0	8	-7	84*	2	11	16	-16
CC(=O)Nc1ccc(Br)c2ccccc12	0	7	-1	-4	5	·	·	·
